Compounds with a hit are over-represented: about 2.4% of the library has one in this group of screens.
Pol beta inh: qHTS Assay for Inhibitors of DNA Polymerase Beta. P06746. Pol beta primer extension/strand displacement, fluorescence kinetic. Potency, µM (doses to about 114 µM), most hits filed as inhibitors. actives 1.3% (n = 340,000). AID 485314, 2010
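Reaction started by 50 nM substrate onto compound-treated Pol beta (10 nM, 15 min preincubation, room temperature); plates read at 0 min and 10 min. Normalized concentration-effect data fitted by four-parameter Hill equation.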
Pol iota inh: qHTS for Inhibitors of Polymerase Iota; actives 1% (n = 390,000); Pol iota fluorescent replication assay, 10 min; Potency, µM (top dose mostly 115 µM), actives largely listed as inhibitors; AID 588590, 2011; DNA polymerase iota (Homo sapiens), Q9UNA4
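Pol iota at 10 nM preincubated 15 min with compounds at room temperature; reaction started with fluorescent substrate, 50 nM final. Fluorescence read kinetically at 0 and 10 min; buffer-only wells as negative control.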
Pol kappa inh-1: qHTS for Inhibitors of Polymerase Kappa. AID 588579, 2011. actives 0.53% (n = 400,000). Potency, µM (series often up to 107 µM), actives largely listed as inhibitors. purified Pol kappa, fluorescent DNA synthesis assay, 10 min. DNA polymerase kappa (Homo sapiens), Q9UBT6
Target sequence (Q9UBT6 whole entry, looked up): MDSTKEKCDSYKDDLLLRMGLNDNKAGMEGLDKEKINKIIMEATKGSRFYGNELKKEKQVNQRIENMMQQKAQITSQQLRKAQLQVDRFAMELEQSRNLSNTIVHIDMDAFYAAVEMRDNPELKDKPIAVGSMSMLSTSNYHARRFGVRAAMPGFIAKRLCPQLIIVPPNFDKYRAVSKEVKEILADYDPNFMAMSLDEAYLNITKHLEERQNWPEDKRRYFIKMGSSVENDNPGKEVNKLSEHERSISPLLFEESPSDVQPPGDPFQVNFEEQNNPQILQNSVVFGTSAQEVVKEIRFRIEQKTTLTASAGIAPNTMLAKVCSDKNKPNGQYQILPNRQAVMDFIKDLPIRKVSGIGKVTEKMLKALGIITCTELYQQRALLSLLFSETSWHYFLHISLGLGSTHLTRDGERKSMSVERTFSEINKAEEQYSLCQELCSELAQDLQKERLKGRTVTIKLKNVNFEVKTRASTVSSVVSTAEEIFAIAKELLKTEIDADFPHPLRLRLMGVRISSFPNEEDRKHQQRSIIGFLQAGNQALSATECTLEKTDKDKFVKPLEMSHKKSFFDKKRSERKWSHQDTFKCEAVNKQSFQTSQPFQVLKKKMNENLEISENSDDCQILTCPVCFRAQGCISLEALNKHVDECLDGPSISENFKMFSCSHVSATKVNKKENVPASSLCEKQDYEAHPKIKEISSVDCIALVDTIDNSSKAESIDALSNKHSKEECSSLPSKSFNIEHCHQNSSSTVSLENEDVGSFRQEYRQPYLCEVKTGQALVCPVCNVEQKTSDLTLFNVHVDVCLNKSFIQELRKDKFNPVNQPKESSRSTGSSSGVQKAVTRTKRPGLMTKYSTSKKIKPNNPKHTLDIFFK
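10 nM Pol kappa preincubated 15 min at room temperature with compounds, then reaction started with substrate at 50 nM final. Fluorescence read kinetically at 0 and 10 min; buffer-only wells served as negative control.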
FEN1 inh: qHTS Assay for the Inhibitors of Human Flap endonuclease 1 (FEN1); Recombinant FEN1 flap cleavage, fluorescence, 15 min; Potency, µM (titrated, usually from 114 µM), usual class: inhibitors; actives 0.35% (n = 390,000); AID 588795, 2011; note: nearly all actives have a fitted effect of over 65% in size
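Enzyme 10 nM, 15 min RT preincubation with compound; start with substrate 50 nM final; reads at 0 and 15 min; qHTS titration, four-parameter Hill fit.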
Pol eta inh-1: qHTS for Inhibitors of Polymerase Eta; Potency, µM (series often up to 114 µM), actives largely listed as inhibitors; actives 1.2% (n = 390,000); AID 588591, 2011; recombinant Pol eta, fluorescent DNA replication assay; DNA polymerase eta (Homo sapiens), Q9Y253
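Pol eta (10 nM) was preincubated with compounds for 15 min at room temperature, after which fluorescent replication substrate (50 nM final) was added to start the reaction. Fluorescence was read kinetically at 0 and 10 min.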
WRN helicase inh: qHTS for Inhibitors of WRN Helicase; Bifunctional 3'-5' exonuclease/ATP-dependent helicase WRN (Homo sapiens), Q14191; WRN helicase unwinding, fluorescent forked duplex, kinetic; Potency, µM (top dose mostly 114 µM), hits mostly inhibitors; actives 0.46% (n = 360,000); note: nearly all actives have a fitted effect of over 55% in size
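Primary qHTS, 1536-well format. 20 nM WRN + compound, 15 min RT; start with 100 nM forked fluorophore/quencher duplex, 2 mM ATP (final); kinetic read ex 525/em 598 nm.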
TbPGK inh: qHTS for inhibitors of Phosphogylcerate Kinase: Hit Validation Screen. shares compounds with Pol kappa inh-1. TbPGK coupled GAPDH assay, Kinase-Glo luminescence. Potency, µM (titrated, usually from 57.5 µM), most hits filed as inhibitors. actives 79% (n = 500); note: nearly all actives have a fitted effect of over 65% in size
POLI cherry-pick: qHTS for Inhibitors of Polymerase Iota: Confirmatory Assay for Cherry-picked Compounds; Potency, µM, actives largely listed as inhibitors; shares compounds with Pol kappa inh-1; Pol iota primer extension, TAMRA/BHQ fluorescence; actives 77% (n = 1,500); AID 720496, 2013
GALK confirm: Confirmation Assay for Inhibitors of Human Galactokinase (GALK) | actives 70% (n = 150) | AID 2015, 2009 | purified GALK, Kinase-Glo ATP depletion luminescence | Potency, µM (titrated, usually from 115 µM), usual class: inhibitors | shares compounds with Pol eta inh-1
Redox cycling: Confirmatory Assay for Inhibitors of Human Galactokinase (GALK): Phenol-HRP redox assay counterscreen; shares compounds with Pol eta inh-1; Potency, µM (highest dose often 115 µM), most hits filed as inhibitors; actives 40% (n = 150); Phenol red-HRP H2O2 redox cycling, absorbance 600 nm
HEK293 tox: Secondary Assay for Inhibitors of Human Galactokinase (GALK): HEK-293 Cell Viability Assay; shares compounds with Pol eta inh-1; HEK-293 viability, ATP luminescence (CellTiter-Glo), 24/48 h; Potency, µM (titrated, usually from 46.1 µM), most hits filed as inhibitors; actives 10% (n = 170); AID 2547, 2010
Pol kappa inh-2: qHTS for Inhibitors of Polymerase Kappa: Confirmatory Assay for Cherry-picked Compounds. shares compounds with Pol eta inh-1. purified Pol-kappa, fluorescent strand-displacement substrate. Potency, µM, actives largely listed as inhibitors. actives 76% (n = 920). AID 720501, 2013
Pol eta inh-2: qHTS for Inhibitors of Polymerase Eta: Confirmatory Assay for Cherry-picked Compounds; shares compounds with Pol eta inh-1; Pol eta primer extension, TAMRA/BHQ fluorescence, 10 min; Potency, µM, most hits filed as inhibitors; actives 64% (n = 2,600)
Of the large screens only hits and unclear results are named; the others gave an inactive call (follow-up assays come after a bar, where shown). Calls come from the whole dose curve; as a rule, active = well fitted curve in the direction sought with a large enough effect; inconclusive = small, poorly fitted or top-dose-only effect, or another doubt; inactive = no such curve, though single readings can be large; an effect the other way counts as inactive or inconclusive.

O=[N+]([O-])c1ccc2nc(-c3ccc(Cl)cc3)[nH]c2c1	FEN1 inh inconclusive, Pol eta inh-1 inconclusive
C=C(C)C(=O)Oc1ccc(N=Nc2ccc(C)cc2)ccc1=O	Pol iota inh inconclusive, Pol kappa inh-1 50.1µM, FEN1 inh inconclusive, Pol eta inh-1 3.55µM, WRN helicase inh 39.8µM (no result: Pol beta inh) | TbPGK inh 1.46µM | POLI cherry-pick 23.8 | Pol kappa inh-2 10.6 | Pol eta inh-2 19
CC(=O)c1ccc(S(=O)(=O)N2Cc3ccccc3CC2C(=O)O)cc1 (stereo unspecified)	Pol beta inh 13µM, Pol iota inh inconclusive, Pol kappa inh-1 50µM, Pol eta inh-1 5µM, WRN helicase inh inconclusive | POLI cherry-pick 27 | Pol eta inh-2 15
O=c1cc(-c2ccccc2)[nH]n1-c1ccccc1	Pol iota inh inconclusive, FEN1 inh inconclusive (no result: Pol beta inh)
O=C(O)CCC/C=C\C[C@@H]1C(/C=C/[C@@H](O)COc2cccc(C(F)(F)F)c2)[C@@H](O)C[C@@H]1O (stereo partly specified)	none (no result: Pol beta inh, Pol iota inh, FEN1 inh, Pol eta inh-1, WRN helicase inh)
O=C(COC(=O)c1cncc(Br)c1)NCc1ccco1	Pol beta inh 22µM, Pol iota inh inconclusive, Pol kappa inh-1 79µM, Pol eta inh-1 10µM, WRN helicase inh 50µM | POLI cherry-pick 24 | Pol kappa inh-2 24 | Pol eta inh-2 inconclusive
O=C1C=CC(=O)c2c(O)c(CO)c(CO)c(O)c21	Pol iota inh 3.2µM, Pol kappa inh-1 3.5µM, FEN1 inh 16µM, Pol eta inh-1 1µM, WRN helicase inh 7.9µM (no result: Pol beta inh) | TbPGK inh 8.2µM
CC(=O)Nc1ccc(NC(=O)COC(=O)c2ccc(S(=O)(=O)NCc3ccco3)cc2)cc1	none (no result: Pol beta inh)
CCc1ccc(-c2nc3c(=O)n(C)c(=O)nc-3n(CC)n2)cc1	none (no result: Pol beta inh, Pol eta inh-1, WRN helicase inh) | POLI cherry-pick 2.1 | Pol eta inh-2 1.5
O=C(c1cc(-c2cccc(Cl)c2)on1)N1CCCCCC1	none
O=C(Nc1ccc2oc(=O)ccc2c1)c1ccc(-c2ccc(Cl)cc2)o1	none
C[n+]1cccc2c(Br)ccc([O-])c21	Pol beta inh 28µM, Pol iota inh inconclusive, Pol eta inh-1 20µM | POLI cherry-pick 19 | GALK confirm 47µM | Redox cycling 21µM | HEK293 tox inactive | Pol eta inh-2 24
CN(C)c1ncc2nc(CCc3ccccc3)c(=O)n(Cc3cccs3)c2n1	none (no result: Pol beta inh, Pol iota inh, FEN1 inh, Pol eta inh-1, WRN helicase inh)
O=C1CC(c2ccccc2)CC2=C1C1(CCCCC1)N=C(Nc1nc3ccccc3o1)N2 (stereo unspecified)	none (no result: Pol beta inh, Pol iota inh, Pol kappa inh-1, FEN1 inh, Pol eta inh-1, WRN helicase inh) | HEK293 tox inactive
Cc1ccc(Sc2ccc(/C=C3/C(=O)NN(c4ccccc4)C3=O)o2)cc1	Pol beta inh inconclusive, Pol kappa inh-1 inconclusive, Pol eta inh-1 22µM | POLI cherry-pick 67 | Pol kappa inh-2 24 | Pol eta inh-2 inconclusive
CCc1sc(C(=O)NCCc2ccc(S(N)(=O)=O)cc2)cc1C	Pol iota inh inconclusive
CCc1nn2c(=O)cc(COc3ccc(/C=C4\C(=N)N5N=C(CC(C)C)SC5=NC4=O)cc3)nc2s1	Pol beta inh inconclusive, Pol iota inh inconclusive, Pol eta inh-1 inconclusive | POLI cherry-pick 75 | Pol eta inh-2 76
Cc1cc(=O)oc2c3c(ccc12)OC/C3=N/N	Pol iota inh inconclusive, Pol eta inh-1 inconclusive | POLI cherry-pick 42 | Pol kappa inh-2 34 | Pol eta inh-2 30
CC(=O)Nc1nc(-c2ccccc2)cc(-c2ccco2)c1C#N	none (no result: Pol beta inh)
O=C(NN1C(=O)/C(=C/C=C/c2ccco2)SC1=S)c1ccncc1	Pol beta inh inconclusive, Pol iota inh 1.26µM, Pol kappa inh-1 3.16µM, FEN1 inh 7.08µM, Pol eta inh-1 1.41µM, WRN helicase inh 3.16µM | TbPGK inh 3.26µM | POLI cherry-pick 6.7 | Pol kappa inh-2 3.77 | Pol eta inh-2 3.38
C=CCOC(/C=C/c1ccccc1)CC (stereo unspecified)	none (no result: Pol beta inh, Pol eta inh-1, WRN helicase inh)
O=C1C(=Cc2cccc(O)c2O)SC(=S)N1CCCN1CCOCC1	Pol eta inh-1 20µM (no result: Pol beta inh, Pol iota inh, Pol kappa inh-1, FEN1 inh) | POLI cherry-pick inconclusive | Pol eta inh-2 inconclusive
C/C(=N\NC(=O)c1cnccn1)c1ccc([N+](=O)[O-])cc1	none
O=C1NC(=S)N/C1=C/c1cccc([N+](=O)[O-])c1	Pol eta inh-1 inconclusive
CC(=O)c1cccc(NC(=O)CSc2ccc(-c3ccccn3)nn2)c1	FEN1 inh inconclusive
CC1(C)C(=O)Nc2ccccc2N1C(=O)COC(=O)c1cc(Cl)cc(Cl)c1	Pol iota inh inconclusive (no result: Pol beta inh)
CN(C)c1ccc2cc(S(=O)(=O)O)cc(O)c2c1	Pol iota inh inconclusive, Pol kappa inh-1 32µM, FEN1 inh 50µM, Pol eta inh-1 10µM, WRN helicase inh inconclusive (no result: Pol beta inh) | POLI cherry-pick inconclusive | Pol eta inh-2 19
O=C(O)c1cccc(-c2ccc(/C=C3/SC(=Nc4ccccc4)N(Cc4cccnc4)C3=O)o2)c1	Pol beta inh inconclusive, Pol iota inh inconclusive, Pol kappa inh-1 inconclusive, FEN1 inh inconclusive, Pol eta inh-1 7.1µM, WRN helicase inh inconclusive | TbPGK inh 6.5µM | POLI cherry-pick 38 | Pol kappa inh-2 21 | Pol eta inh-2 43
